From the supplement of paper PMC12350171
Counter-ions that a name gives are not always drawn.

Legend:
Conditions in all cases: 20 µM
[1] = test system: Salmonella enterica typhimurium; test: growth AUC normalised to DMSO control (fraction of control); higher = less growth inhibition, active = hit call of the paper
Procedure, shortened: (§1)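 Pathogens passaged twice anaerobically were inoculated at a starting OD578 of 0.01 into pre-reduced mGAM plates with drug at 20 μM and 1% DMSO, sealed with breathable membranes. Haemophilus parainfluenzae medium was supplemented with hemin and NAD. OD578 was read hourly for 24 h, with three biological replicates. Growth-curve AUC was computed by the trapezoidal rule up to the exponential-to-stationary transition and normalised to DMSO controls on the same plate.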

Shigella flexneri = test: as above
Procedure, shortened: as §1

Vibrio cholerae = test: as above
Procedure, shortened: as §1

[2] = test system: Yersinia pseudotuberculosis; test: as above
Procedure, shortened: as §1

P. vulgatus RND KO = test: growth AUC normalised to DMSO control (median) (fraction of control); higher = less growth inhibition, active = hit call of the paper
Procedure, shortened: (§2)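 Strains were passaged twice overnight without oxygen, then grown in mGAM in 96-well plates with each approved-drug library compound at 20 μM and 1% DMSO, starting at OD578 0.01. OD578 was read hourly for 24 h inside an anaerobic incubator. Curves were truncated at entry into stationary phase, and the trapezoidal-rule area under the curve was normalised to same-plate vehicle wells. The value is the median across three biological replicates.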

P. vulgatus WT = test: as above
Procedure, shortened: as §2

[3] = test system: S. enterica typhimurium WT; test: as above
Procedure, shortened: as §2

[4] = test system: S. enterica typhimurium tolC KO; test: as above
Procedure, shortened: as §2

Measured: growth AUC normalised to DMSO control
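Throughout, for growth AUC normalised to DMSO control (median): active when median AUC fell below 0.1.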

CCOC(=O)c1ccc(OC(=O)CCCCCNC(=N)N)cc1 [Gabexate mesilate]
inactive: [1] 0.993 | Shigella flexneri 0.973 | Vibrio cholerae 0.987 | [2] 0.932 | P. vulgatus RND KO 0.985 | P. vulgatus WT 1 | [3] 1 | [4] 0.325

C=C1C[C@H]2[C@@H]3C=C(C)C4=CC(=O)CC[C@]4(C)[C@H]3CC[C@]2(C)[C@@]1(OC(C)=O)C(C)=O [Melengestrol acetate]
inactive: [1] 0.981 | Shigella flexneri 1.05 | Vibrio cholerae 1.03 | [2] 1.03 | P. vulgatus RND KO 0.993 | P. vulgatus WT 1.02 | [3] 1.01 | [4] 0.961

Nc1nc2c(ncn2COC(CO)CO)c(=O)[nH]1 [Ganciclovir]
inactive: [1] 0.988 | Shigella flexneri 0.996 | Vibrio cholerae 1 | [2] 0.99 | P. vulgatus RND KO 0.978 | P. vulgatus WT 0.971 | [3] 0.992 | [4] 0.993

COc1ccc2c(c1)C(=O)N(CCc1ccc(S(=O)(=O)NC(=O)NC3CCCCC3)cc1)C(=O)C2(C)C [Gliquidone]
inactive: [1] 1 | Shigella flexneri 1.02 | Vibrio cholerae 0.995 | [2] 1 | P. vulgatus RND KO 0.994 | P. vulgatus WT 1.01 | [3] 1.01 | [4] 1

NCCc1cc[nH]n1 [Betazole hydrochloride]
inactive: [1] 0.986 | Shigella flexneri 0.97 | Vibrio cholerae 0.979 | [2] 0.968 | P. vulgatus RND KO 0.999 | P. vulgatus WT 1.02 | [3] 1 | [4] 0.999

CS(=O)(=O)c1ccc(C2=C(c3ccccc3)C(=O)OC2)cc1 [Rofecoxib]
inactive: [1] 1.01 | Shigella flexneri 0.99 | Vibrio cholerae 1.02 | [2] 0.995 | P. vulgatus RND KO 1 | P. vulgatus WT 1.03 | [3] 1 | [4] 0.98

CC(=O)[C@H]1CC[C@H]2[C@@H]3CC=C4C[C@@H](O)CC[C@]4(C)[C@H]3CC[C@]12C [Pregnenolone]
inactive: [1] 1 | Shigella flexneri 0.985 | Vibrio cholerae 0.996 | [2] 1 | P. vulgatus RND KO 1.02 | P. vulgatus WT 1.02 | [3] 0.993 | [4] 0.954

CNC(=O)c1c(I)c(C(=O)NCC(=O)Nc2c(I)c(C(=O)O)c(I)c(C(=O)NCCO)c2I)c(I)c(N(C)C(C)=O)c1I [Ioxaglic acid]
inactive: [1] 0.968 | Shigella flexneri 0.993 | Vibrio cholerae 1.01 | [2] 0.964 | P. vulgatus RND KO 1.01 | P. vulgatus WT 1 | [3] 0.997 | [4] 0.994

O=C1NCCN1c1ncc([N+](=O)[O-])s1 [Niridazole]
active: [1] 0.0187 | Shigella flexneri 0.204 | Vibrio cholerae 0.036 | P. vulgatus RND KO 0.00953 | P. vulgatus WT 0.00802 | [3] 0.0321 | [4] 0.0104
inactive: [2] 0.93

O=C1Nc2ccc(Cl)cc2[C@@](C#CC2CC2)(C(F)(F)F)O1 [Efavirenz]
inactive: [1] 0.997 | Shigella flexneri 1.01 | Vibrio cholerae 0.999 | [2] 0.999 | P. vulgatus RND KO 0.715 | P. vulgatus WT 0.752 | [3] 1 | [4] 0.261

CCN1CCN(C(=O)N[C@@H](C(=O)N[C@@H]2C(=O)N3C(C(=O)O)=C(CSc4nnnn4C)CS[C@H]23)c2ccc(O)cc2)C(=O)C1=O [Cefoperazone dihydrate]
inactive: [3] 0.144
active: [1] 0.0254 | Shigella flexneri 0.0208 | Vibrio cholerae 0.0794 | [2] 0.16 | P. vulgatus RND KO 0.00991 | P. vulgatus WT 0.00365 | [4] 0.00245

CC(C)(C)NC(=O)[C@@H]1C[C@@H]2CCCC[C@@H]2CN1C[C@@H](O)[C@H](Cc1ccccc1)NC(=O)[C@H](CC(N)=O)NC(=O)c1ccc2ccccc2n1 [Saquinavir mesylate]
inactive: [1] 1.01 | Shigella flexneri 1.02 | Vibrio cholerae 1.04 | [2] 1.03 | P. vulgatus RND KO 0.859 | P. vulgatus WT 0.89 | [3] 1.02 | [4] 1

CCc1cc(Cl)c(OC)c(C(=O)NC[C@@H]2CCCN2CC)c1O [(S,-) Eticlopride hydrochloride]
inactive: [1] 1 | Shigella flexneri 1.01 | Vibrio cholerae 0.922 | [2] 0.986 | P. vulgatus RND KO 1.06 | P. vulgatus WT 1.03 | [3] 1 | [4] 0.947

CC(C)(Oc1ccc(Cl)cc1)C(=O)O [Clofibric acid]
inactive: [1] 0.995 | Shigella flexneri 1 | Vibrio cholerae 0.986 | [2] 0.996 | P. vulgatus RND KO 0.998 | P. vulgatus WT 1.01 | [3] 0.996 | [4] 1

Cc1cc(C)nc(NS(=O)(=O)c2ccc(N)cc2)n1 [Sulfamethazine sodium salt]
inactive: [1] 0.985 | Shigella flexneri 0.986 | Vibrio cholerae 0.982 | [2] 1.01 | P. vulgatus RND KO 0.996 | P. vulgatus WT 0.988 | [3] 0.992 | [4] 1.01

Nc1nc2c(ncn2COCCO)c(=O)[nH]1 [Acyclovir]
inactive: [1] 1.01 | Shigella flexneri 1.01 | Vibrio cholerae 1.01 | [2] 0.995 | P. vulgatus RND KO 1.05 | P. vulgatus WT 1.02 | [3] 1 | [4] 1

CCC(=O)O[C@]1(C(=O)CCl)[C@@H](C)C[C@H]2[C@@H]3CCC4=CC(=O)C=C[C@]4(C)[C@@]3(F)[C@@H](O)C[C@@]21C [Clobetasol propionate]
inactive: [1] 1.01 | Shigella flexneri 1.04 | Vibrio cholerae 1.02 | [2] 1.01 | P. vulgatus RND KO 1.02 | P. vulgatus WT 1.05 | [3] 1 | [4] 0.927

CN1CCC(=C2c3ccccc3CCc3sccc32)CC1 [Pizotifen malate]
active: Vibrio cholerae 0.873
inactive: [1] 0.992 | Shigella flexneri 0.976 | [2] 0.998 | P. vulgatus RND KO 0.965 | P. vulgatus WT 0.973 | [3] 0.994 | [4] 0.963

CCc1cc(C(N)=S)ccn1 [Ethionamide]
inactive: [1] 0.991 | Shigella flexneri 0.963 | Vibrio cholerae 0.998 | [2] 0.975 | P. vulgatus RND KO 1 | P. vulgatus WT 0.986 | [3] 0.996 | [4] 0.994

CCOC(=O)n1ccn(C)c1=S [Carbimazole]
inactive: [1] 0.98 | Shigella flexneri 1 | Vibrio cholerae 0.981 | [2] 0.998 | P. vulgatus RND KO 0.993 | P. vulgatus WT 1.01 | [3] 0.996 | [4] 1.01

CCC(Cc1c(I)cc(I)c(N)c1I)C(=O)O (stereo not given) [Iopanoic acid]
inactive: [1] 1.01 | Shigella flexneri 1.01 | Vibrio cholerae 1.01 | [2] 0.989 | P. vulgatus RND KO 0.999 | P. vulgatus WT 1 | [3] 1.01 | [4] 0.987

CC(=O)OCC(=O)[C@@]1(O)[C@H](C)C[C@H]2[C@@H]3CCC4=CC(=O)C=C[C@]4(C)[C@@]3(F)[C@@H](O)C[C@@]21C [Dexamethasone acetate]
inactive: [1] 1 | Shigella flexneri 1 | Vibrio cholerae 1 | [2] 0.999 | P. vulgatus RND KO 0.993 | P. vulgatus WT 1.02 | [3] 1.01 | [4] 0.998

O=C(c1ccc(OCCN2CCCCC2)cc1)c1c(-c2ccc(O)cc2)sc2cc(O)ccc12 [Raloxifene hydrochloride]
inactive: [1] 1.01 | Shigella flexneri 0.992 | Vibrio cholerae 0.988 | [2] 0.981 | P. vulgatus RND KO 1.06 | P. vulgatus WT 1.01 | [3] 1.02 | [4] 1.01

OC(Cn1cncn1)(Cn1cncn1)c1ccc(F)cc1F [Fluconazole]
inactive: [1] 1.01 | Shigella flexneri 1.03 | Vibrio cholerae 1.04 | [2] 1.01 | P. vulgatus RND KO 1.01 | P. vulgatus WT 1.06 | [3] 1.01 | [4] 1

CC(=O)N1CCN(c2ccc(OCC3COC(Cn4ccnc4)(c4ccc(Cl)cc4Cl)O3)cc2)CC1 (stereo not given) [Ketoconazole]
inactive: [1] 1.01 | Shigella flexneri 0.998 | Vibrio cholerae 0.988 | [2] 0.984 | P. vulgatus RND KO 0.955 | P. vulgatus WT 0.972 | [3] 0.998 | [4] 0.884

COc1ccc(C2CNC(=O)C2)cc1OC1CCCC1 (stereo not given) [Rolipram]
inactive: [1] 0.976 | Shigella flexneri 0.948 | Vibrio cholerae 0.945 | [2] 0.984 | P. vulgatus RND KO 1.01 | P. vulgatus WT 1.02 | [3] 1.01 | [4] 0.98

Cc1oncc1C(=O)Nc1ccc(C(F)(F)F)cc1 [Leflunomide]
inactive: [1] 0.989 | Shigella flexneri 0.988 | Vibrio cholerae 0.914 | [2] 1 | P. vulgatus RND KO 0.957 | P. vulgatus WT 1 | [3] 0.996 | [4] 0.896

Cc1ccc(C(=O)c2ccc(CC(=O)O)n2C)cc1 [Tolmetin sodium salt dihydrate]
inactive: [1] 0.984 | Shigella flexneri 1.04 | Vibrio cholerae 1.05 | [2] 1.01 | P. vulgatus RND KO 0.983 | P. vulgatus WT 0.985 | [3] 0.999 | [4] 1

CCCCOc1ccc(C(=O)CCN2CCCCC2)cc1 [Dyclonine hydrochloride]
inactive: [1] 0.985 | Shigella flexneri 0.963 | Vibrio cholerae 0.913 | [2] 0.979 | P. vulgatus RND KO 1 | P. vulgatus WT 1.01 | [3] 0.996 | [4] 0.986

NCc1ccccc1CC(=O)N[C@@H]1C(=O)N2C(C(=O)O)=C(CSc3nnnn3CC(=O)O)CS[C@H]12 [Ceforanide]
active: [1] 0.00985 | Shigella flexneri 0.0434 | Vibrio cholerae 0.0984 | [2] 0.023 | P. vulgatus RND KO 0.00761 | P. vulgatus WT 0.014 | [3] 0.00887 | [4] 0.00597
